Measurements published in the supplement of paper PMC11732987, “Enantioselective OTUD7B fragment discovery through chemoproteomics screening and high-throughput optimisation” (Communications Chemistry, 2025).

Experiments:
Assay in all cases: log2 ratio of Biotin-Ahx-Ub-VS probe labelling (fragment/DMSO); higher = less target engagement (more negative = stronger competition), active = hit call of the paper (q ≤ 0.05, log2 ratio ≤ -1)
Conditions in all cases: compound concentration: 200 uM; treatment time: 3 h
[1] = molecular target: T1, USP19 (UniProt O94966)
T1 sequence (whole entry): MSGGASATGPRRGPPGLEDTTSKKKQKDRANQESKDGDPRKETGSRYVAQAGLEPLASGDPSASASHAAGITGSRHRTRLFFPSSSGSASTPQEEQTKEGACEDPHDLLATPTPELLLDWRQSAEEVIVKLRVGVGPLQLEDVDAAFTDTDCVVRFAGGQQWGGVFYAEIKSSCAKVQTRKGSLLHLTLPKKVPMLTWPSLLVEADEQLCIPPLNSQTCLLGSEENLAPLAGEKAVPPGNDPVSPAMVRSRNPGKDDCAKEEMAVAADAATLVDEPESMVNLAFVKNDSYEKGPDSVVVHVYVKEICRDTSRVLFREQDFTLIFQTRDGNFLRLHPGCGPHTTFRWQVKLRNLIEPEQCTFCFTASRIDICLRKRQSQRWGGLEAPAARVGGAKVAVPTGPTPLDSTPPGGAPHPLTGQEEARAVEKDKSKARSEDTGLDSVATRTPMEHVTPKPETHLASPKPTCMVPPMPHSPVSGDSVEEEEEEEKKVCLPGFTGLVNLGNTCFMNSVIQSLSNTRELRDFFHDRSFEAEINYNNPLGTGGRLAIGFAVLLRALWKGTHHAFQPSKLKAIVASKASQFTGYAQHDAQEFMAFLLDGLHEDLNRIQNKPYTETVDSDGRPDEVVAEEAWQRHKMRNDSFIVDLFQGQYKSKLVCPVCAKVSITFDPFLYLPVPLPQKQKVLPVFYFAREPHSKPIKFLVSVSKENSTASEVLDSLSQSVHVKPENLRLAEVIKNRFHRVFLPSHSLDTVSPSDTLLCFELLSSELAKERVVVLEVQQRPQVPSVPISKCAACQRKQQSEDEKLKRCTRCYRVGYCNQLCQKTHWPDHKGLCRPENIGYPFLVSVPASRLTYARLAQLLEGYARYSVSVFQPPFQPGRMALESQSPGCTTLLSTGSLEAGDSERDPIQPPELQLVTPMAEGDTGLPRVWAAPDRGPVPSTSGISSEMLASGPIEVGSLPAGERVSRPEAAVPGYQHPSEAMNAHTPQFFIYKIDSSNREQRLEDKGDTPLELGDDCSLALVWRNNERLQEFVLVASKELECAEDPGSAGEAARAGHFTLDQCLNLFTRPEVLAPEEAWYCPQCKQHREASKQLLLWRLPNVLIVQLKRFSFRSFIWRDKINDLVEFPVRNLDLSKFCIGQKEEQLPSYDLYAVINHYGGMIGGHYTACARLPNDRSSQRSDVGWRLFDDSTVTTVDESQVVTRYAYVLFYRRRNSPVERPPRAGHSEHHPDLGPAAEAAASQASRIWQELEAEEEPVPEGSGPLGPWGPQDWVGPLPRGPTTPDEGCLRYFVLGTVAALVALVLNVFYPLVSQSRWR
Procedure, shortened: (§1)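 HEK293T lysate, 495 µg per sample in Tris/CHAPS/IGEPAL buffer with protease inhibitors, was treated in triplicate with fragment at 200 µM or vehicle for 3 h and then with Biotin-Ahx-Ub-VS at 0.5 µM final for 1 h. Labelled DUBs were NeutrAvidin-enriched, digested with LysC and trypsin, and run by diaPASEF LC-MS/MS. Spectronaut label-free quantities were global-median-normalised, and values are average log2 fragment/vehicle ratios by unpaired t-test on proteins with ≥2 unique peptides.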

[2] = molecular target: USP24 (UniProt Q9UPU5)
Sequence of USP24 (Q9UPU5 whole entry): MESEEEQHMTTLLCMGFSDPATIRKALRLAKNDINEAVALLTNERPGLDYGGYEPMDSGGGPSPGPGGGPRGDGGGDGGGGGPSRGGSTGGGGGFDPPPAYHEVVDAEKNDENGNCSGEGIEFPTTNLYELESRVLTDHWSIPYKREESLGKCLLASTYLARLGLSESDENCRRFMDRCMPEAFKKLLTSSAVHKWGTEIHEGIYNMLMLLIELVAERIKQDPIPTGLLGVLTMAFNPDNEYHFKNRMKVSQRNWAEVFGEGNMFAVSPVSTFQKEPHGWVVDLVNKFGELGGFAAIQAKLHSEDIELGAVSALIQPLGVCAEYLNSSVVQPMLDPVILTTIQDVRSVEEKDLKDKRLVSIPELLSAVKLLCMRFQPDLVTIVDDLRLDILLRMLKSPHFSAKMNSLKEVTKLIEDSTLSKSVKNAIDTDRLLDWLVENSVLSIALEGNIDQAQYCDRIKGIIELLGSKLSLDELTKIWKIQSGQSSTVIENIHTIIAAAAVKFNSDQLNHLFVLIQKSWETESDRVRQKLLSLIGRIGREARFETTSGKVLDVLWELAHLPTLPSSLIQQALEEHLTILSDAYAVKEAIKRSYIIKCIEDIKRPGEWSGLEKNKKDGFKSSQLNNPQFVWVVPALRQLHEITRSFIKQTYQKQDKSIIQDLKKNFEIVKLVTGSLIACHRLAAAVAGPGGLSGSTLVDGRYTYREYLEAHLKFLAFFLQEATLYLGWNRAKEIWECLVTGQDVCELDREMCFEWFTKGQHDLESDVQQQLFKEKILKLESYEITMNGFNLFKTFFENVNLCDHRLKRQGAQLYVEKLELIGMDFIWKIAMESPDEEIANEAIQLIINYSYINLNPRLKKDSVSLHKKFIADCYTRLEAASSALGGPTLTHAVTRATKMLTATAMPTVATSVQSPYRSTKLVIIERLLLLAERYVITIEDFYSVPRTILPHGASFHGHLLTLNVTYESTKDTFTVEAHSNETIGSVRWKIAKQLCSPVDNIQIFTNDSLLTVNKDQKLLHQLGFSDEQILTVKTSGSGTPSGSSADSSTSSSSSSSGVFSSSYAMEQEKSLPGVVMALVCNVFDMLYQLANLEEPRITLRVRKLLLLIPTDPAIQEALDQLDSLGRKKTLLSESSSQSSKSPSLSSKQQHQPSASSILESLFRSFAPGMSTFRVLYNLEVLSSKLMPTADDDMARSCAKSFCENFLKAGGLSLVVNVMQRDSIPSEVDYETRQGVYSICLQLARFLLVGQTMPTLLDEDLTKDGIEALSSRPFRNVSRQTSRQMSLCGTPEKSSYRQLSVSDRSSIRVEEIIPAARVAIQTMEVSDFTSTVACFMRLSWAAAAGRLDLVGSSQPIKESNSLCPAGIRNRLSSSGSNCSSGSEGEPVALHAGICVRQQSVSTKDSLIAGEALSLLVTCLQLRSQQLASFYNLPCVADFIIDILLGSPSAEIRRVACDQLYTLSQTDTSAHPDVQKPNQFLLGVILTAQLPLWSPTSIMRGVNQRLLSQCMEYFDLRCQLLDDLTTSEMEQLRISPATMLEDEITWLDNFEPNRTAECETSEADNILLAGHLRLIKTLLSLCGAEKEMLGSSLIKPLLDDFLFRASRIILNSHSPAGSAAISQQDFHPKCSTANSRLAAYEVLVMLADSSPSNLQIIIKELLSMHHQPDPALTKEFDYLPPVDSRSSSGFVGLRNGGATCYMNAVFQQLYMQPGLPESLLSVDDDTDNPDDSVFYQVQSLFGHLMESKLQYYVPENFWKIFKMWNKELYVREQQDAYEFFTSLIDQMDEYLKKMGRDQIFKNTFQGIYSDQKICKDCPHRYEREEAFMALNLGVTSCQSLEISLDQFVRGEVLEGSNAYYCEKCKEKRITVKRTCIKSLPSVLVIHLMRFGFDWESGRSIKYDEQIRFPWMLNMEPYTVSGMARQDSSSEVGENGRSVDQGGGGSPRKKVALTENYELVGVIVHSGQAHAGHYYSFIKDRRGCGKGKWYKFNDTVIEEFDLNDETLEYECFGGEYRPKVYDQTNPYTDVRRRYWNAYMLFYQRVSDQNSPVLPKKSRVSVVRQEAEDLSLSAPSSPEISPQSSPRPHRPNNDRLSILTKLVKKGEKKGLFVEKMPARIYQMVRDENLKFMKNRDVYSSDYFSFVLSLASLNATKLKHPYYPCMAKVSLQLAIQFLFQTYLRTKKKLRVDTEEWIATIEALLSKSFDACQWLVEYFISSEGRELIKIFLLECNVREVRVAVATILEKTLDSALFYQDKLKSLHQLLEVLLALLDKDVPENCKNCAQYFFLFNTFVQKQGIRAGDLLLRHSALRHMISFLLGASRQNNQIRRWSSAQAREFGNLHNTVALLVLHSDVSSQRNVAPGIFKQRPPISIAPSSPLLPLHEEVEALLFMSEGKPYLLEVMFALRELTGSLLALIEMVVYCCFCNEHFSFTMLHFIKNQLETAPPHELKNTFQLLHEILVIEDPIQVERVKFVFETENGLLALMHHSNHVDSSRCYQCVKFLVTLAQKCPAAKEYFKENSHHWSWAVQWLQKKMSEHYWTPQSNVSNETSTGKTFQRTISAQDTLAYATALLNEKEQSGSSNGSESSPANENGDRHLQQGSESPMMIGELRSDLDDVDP
Procedure, shortened: as §1

[3] = molecular target: T2, USP25 (UniProt Q9UHP3)
T2 sequence (whole entry): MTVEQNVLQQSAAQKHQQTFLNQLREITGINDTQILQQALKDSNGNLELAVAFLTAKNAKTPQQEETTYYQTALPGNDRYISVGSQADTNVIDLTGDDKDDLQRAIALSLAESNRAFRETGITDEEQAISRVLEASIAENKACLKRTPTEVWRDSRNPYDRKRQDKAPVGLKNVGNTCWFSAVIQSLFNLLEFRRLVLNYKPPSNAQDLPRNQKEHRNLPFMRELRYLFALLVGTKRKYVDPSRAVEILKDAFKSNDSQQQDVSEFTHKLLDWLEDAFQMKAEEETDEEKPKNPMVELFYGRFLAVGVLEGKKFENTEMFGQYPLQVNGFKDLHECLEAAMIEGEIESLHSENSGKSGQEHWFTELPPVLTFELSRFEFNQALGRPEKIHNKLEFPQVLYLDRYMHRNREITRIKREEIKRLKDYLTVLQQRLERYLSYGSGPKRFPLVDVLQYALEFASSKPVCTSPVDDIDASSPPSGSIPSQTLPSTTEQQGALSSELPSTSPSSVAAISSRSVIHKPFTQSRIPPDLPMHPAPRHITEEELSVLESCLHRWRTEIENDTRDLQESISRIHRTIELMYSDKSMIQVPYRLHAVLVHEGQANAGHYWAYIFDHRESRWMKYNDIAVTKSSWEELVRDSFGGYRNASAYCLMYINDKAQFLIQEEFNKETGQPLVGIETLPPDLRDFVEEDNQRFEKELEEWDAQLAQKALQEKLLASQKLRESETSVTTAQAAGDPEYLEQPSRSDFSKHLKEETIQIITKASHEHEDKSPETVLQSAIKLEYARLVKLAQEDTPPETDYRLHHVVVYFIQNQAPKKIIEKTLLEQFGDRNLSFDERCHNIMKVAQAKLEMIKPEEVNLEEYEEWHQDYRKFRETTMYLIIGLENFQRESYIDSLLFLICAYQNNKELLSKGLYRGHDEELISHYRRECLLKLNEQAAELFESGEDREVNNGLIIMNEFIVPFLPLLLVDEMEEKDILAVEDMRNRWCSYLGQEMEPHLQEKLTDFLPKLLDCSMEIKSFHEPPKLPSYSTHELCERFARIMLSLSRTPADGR
Procedure, shortened: as §1

[4] = molecular target: T3, USP28 (UniProt Q96RU2)
T3 sequence (whole entry): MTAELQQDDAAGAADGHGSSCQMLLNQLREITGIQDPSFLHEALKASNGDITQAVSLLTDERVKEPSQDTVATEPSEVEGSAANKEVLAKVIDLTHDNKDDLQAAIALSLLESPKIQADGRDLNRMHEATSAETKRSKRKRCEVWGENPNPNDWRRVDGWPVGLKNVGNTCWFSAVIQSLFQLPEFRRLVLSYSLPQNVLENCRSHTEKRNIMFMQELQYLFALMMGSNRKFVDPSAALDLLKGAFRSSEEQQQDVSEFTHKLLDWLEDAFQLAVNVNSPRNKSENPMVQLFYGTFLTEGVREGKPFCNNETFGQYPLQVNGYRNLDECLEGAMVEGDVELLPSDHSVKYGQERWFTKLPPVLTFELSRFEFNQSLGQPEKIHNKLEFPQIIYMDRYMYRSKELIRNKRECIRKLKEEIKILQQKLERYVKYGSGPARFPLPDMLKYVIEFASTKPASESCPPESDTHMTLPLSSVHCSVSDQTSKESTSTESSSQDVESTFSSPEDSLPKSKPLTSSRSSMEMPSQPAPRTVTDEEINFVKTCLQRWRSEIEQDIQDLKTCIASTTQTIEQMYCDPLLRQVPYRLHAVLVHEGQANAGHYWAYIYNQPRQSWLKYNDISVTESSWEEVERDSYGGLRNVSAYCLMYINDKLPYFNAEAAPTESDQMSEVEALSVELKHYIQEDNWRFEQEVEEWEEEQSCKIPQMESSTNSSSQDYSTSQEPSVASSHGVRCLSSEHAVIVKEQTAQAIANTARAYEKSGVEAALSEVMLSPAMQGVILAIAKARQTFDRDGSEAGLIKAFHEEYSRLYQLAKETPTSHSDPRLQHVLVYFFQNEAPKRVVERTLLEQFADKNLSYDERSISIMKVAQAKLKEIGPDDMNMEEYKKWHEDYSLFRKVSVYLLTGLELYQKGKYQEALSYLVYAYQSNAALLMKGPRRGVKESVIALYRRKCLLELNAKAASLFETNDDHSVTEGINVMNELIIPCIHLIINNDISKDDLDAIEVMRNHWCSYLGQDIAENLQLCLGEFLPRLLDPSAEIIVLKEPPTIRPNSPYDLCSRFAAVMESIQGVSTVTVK
Procedure, shortened: as §1

Measured: log2 ratio of Biotin-Ahx-Ub-VS probe labelling

O=C(CCl)N(C1CCCC1)C1CCS(=O)(=O)C1 (centres undefined)
inactive: [1] -0.0865 | [2] -0.274 | [3] 0.0715 | [4] -0.36
